In PubChem BioAssay AID743482 (Broad Institute, 2014) one finds outcome data, which are given here for 26 molecules.

Active and inactive are the calls of the source.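 The calls were made as follows: active = falling viability signal whose fitted half-maximal concentration is at most twice the highest tested dose; inconclusive = flat fit with a moderate drop, or a poor curve fit; inactive = the rest.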

The test is described as follows: HepG2 viability loss by ATP level – cell-based, CellTiter-Glo luminescence, dry powder, cytotoxicity control, dose response (AID 743482). The conditions noted are these: 72 h; series mostly up to 26 µM. A general note: In ATP-based viability assays light output follows the ATP content of the culture.
In the case of `C[C@@H]1CCCCO[C@H](CN(C)C(=O)Nc2cccc3ccccc23)[C@@H](C)CN([C@H](C)CO)C(=O)c2cc(NC(=O)C3CCCCC3)ccc2O1`, the outcome was inactive.
With `C[C@H]1CCCCO[C@H](CN(C)C(=O)Nc2cccc3ccccc23)[C@@H](C)CN([C@@H](C)CO)C(=O)c2cc(NC(=O)C3CCCCC3)ccc2O1`, the call was inactive.
On to `C[C@H](CO)N1C[C@H](C)[C@H](CN(C)C(=O)Nc2ccc(F)cc2)OCCCC[C@H](C)Oc2ccc(NC(=O)C3CCCCCC3)cc2C1=O`, for which the result was inactive.
With `C[C@H](CO)N1C[C@H](C)[C@@H](CN(C)C(=O)Nc2cccc3ccccc23)OCCCC[C@H](C)Oc2ccc(NC(=O)C3CCCCC3)cc2C1=O`, the call was inactive.
For the molecule `C[C@H](CO)N1C[C@H](C)[C@H](CN(C)C(=O)Nc2ccc(Cl)cc2)OCCCC[C@H](C)Oc2ccc(NC(=O)C3CCCCC3)cc2C1=O`, the molecule was classed as inactive.
Consider `C[C@H](CO)N1C[C@H](C)[C@H](CN(C)C(=O)Nc2cccc3ccccc23)OCCCC[C@H](C)Oc2ccc(NC(=O)NC3CCCCC3)cc2C1=O`, for which the molecule was classed as inactive.
For the molecule `C[C@@H]1CN([C@H](C)CO)C(=O)c2cc(NC(=O)C3CCCCC3)ccc2O[C@@H](C)CCCCO[C@@H]1CN(C)C(=O)Nc1cccc2ccccc12`, the call was inactive.
`CC(=O)Nc1ccc2c(c1)C(=O)N([C@H](C)CO)C[C@H](C)[C@H](CN(C)C(=O)Nc1ccc(F)cc1)OCCCC[C@H](C)O2`: the outcome was inactive.
`C[C@H](CO)N1C[C@H](C)[C@H](CN(C)C(=O)Nc2ccccc2)OCCCC[C@H](C)Oc2ccc(NC(=O)Nc3ccccc3)cc2C1=O`: the result was inactive.
Take `COc1ccc(NC(=O)N(C)C[C@@H]2OCCCC[C@H](C)Oc3ccc(NC(=O)NC4CCCCC4)cc3C(=O)N([C@H](C)CO)C[C@@H]2C)cc1`: the call was inactive.
Take `C[C@H](CO)N1C[C@H](C)[C@H](CN(C)C(=O)Nc2ccc3ccccc3c2)OCCCC[C@H](C)Oc2ccc(NC(=O)C3CCCCC3)cc2C1=O`: the outcome was inactive.
On to `C[C@H](CO)N1C[C@H](C)[C@H](CN(C)C(=O)Nc2ccc(F)cc2)OCCCC[C@H](C)Oc2ccc(NC(=O)NC3CCCCC3)cc2C1=O`, for which the outcome was inactive.
Take `C[C@@H]1CN([C@H](C)CO)C(=O)c2cc(NC(=O)C3CCCCC3)ccc2O[C@@H](C)CCCCO[C@H]1CN(C)C(=O)Nc1cccc2ccccc12`: the call was inactive.
For `C[C@H]1CCCCO[C@@H](CN(C)C(=O)Nc2ccc(C(F)(F)F)cc2)[C@@H](C)CN([C@@H](C)CO)C(=O)c2cc(NC(=O)CCC(F)(F)F)ccc2O1` the value was “inactive”; for `C[C@H](CO)N1C[C@H](C)[C@H](CN(C)C(=O)Nc2cccc3ccccc23)OCCCC[C@H](C)Oc2ccc(NC(=O)c3ccccc3)cc2C1=O`, “inactive”.
As to `C[C@H](CO)N1C[C@H](C)[C@H](CN(C)C(=O)Nc2ccc(F)cc2)OCCCC[C@H](C)Oc2ccc(NC(=O)Nc3ccccc3)cc2C1=O`, the molecule was classed as inactive.
For the molecule `C[C@H](CO)N1C[C@H](C)[C@H](CN(C)C(=O)Nc2ccc(F)cc2)OCCCC[C@H](C)Oc2ccc(NC(=O)Nc3ccc(F)cc3)cc2C1=O`, the molecule was classed as inactive.
On to `C[C@H](CO)N1C[C@H](C)[C@H](CN(C)C(=O)Nc2ccc(C(F)(F)F)cc2)OCCCC[C@H](C)Oc2ccc(NC(=O)NC3CCCCC3)cc2C1=O`, for which the call was inactive.
`C[C@@H]1CCCCO[C@@H](CN(C)C(=O)Nc2cccc3ccccc23)[C@@H](C)CN([C@H](C)CO)C(=O)c2cc(NC(=O)C3CCCCC3)ccc2O1`: the result was inactive.
Turning to `C[C@H](CO)N1C[C@H](C)[C@H](CN(C)C(=O)Nc2ccccc2)OCCCC[C@H](C)Oc2ccc(NC(=O)C3CCCCC3)cc2C1=O`, the molecule was classed as inactive.
As to `C[C@H](CO)N1C[C@H](C)[C@H](CN(C)C(=O)Nc2ccc(F)cc2)OCCCC[C@H](C)Oc2ccc(NC(=O)C3CCCC3)cc2C1=O`, the molecule was classed as inactive.
As for `C[C@H]1CCCCO[C@@H](CN(C)C(=O)Nc2cccc3ccccc23)[C@@H](C)CN([C@@H](C)CO)C(=O)c2cc(NC(=O)C3CCCCC3)ccc2O1`, the molecule was classed as inactive.
For the molecule `C[C@H](CO)N1C[C@H](C)[C@H](CN(C)C(=O)Nc2ccc3c(c2)OCO3)OCCCC[C@H](C)Oc2ccc(NC(=O)NC3CCCCC3)cc2C1=O`, the molecule was classed as inactive.
For `C[C@H](CO)N1C[C@H](C)[C@H](CN(C)C(=O)Nc2ccc(F)cc2)OCCCC[C@H](C)Oc2ccc(NC(=O)C3CCC3)cc2C1=O` the value was “inactive”; for `C[C@H](CO)N1C[C@H](C)[C@H](CN(C)C(=O)Nc2ccccc2)OCCCC[C@H](C)Oc2ccc(NC(=O)Nc3ccc4c(c3)OCO4)cc2C1=O`, “inactive”; for `C[C@@H]1CCCCO[C@@H](CN(C)C(=O)Nc2cccc3ccccc23)[C@@H](C)CN([C@@H](C)CO)C(=O)c2cc(NC(=O)C3CCCCC3)ccc2O1`, “inactive”.
